The list is not random: actives were taken first. Their share in the collection is about 2.4%.
TLR4 MyD88 comp: TLR4-MyD88 interaction inhibition in cells; O00206+Q99836; HeLa CL3-4 TLR4/MyD88 BLA complementation, FRET ratio; inhibition, % at 8.4 µM; hit rate 0.18% among 200,000; AID 861; in the data active means inhibition above about 25%;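 further: 0% = vehicle and 100% = reference inhibitor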
m5-HT2A agonist: agonists of mouse serotonin 5-HT2A receptor (HTR2A) | CHO-K1 mHTR2A beta-arrestin complementation, luminescence; percent of 30 µM serotonin response | hit rate 0.66% among 360,000 | P35363 | activation, % at 7.6 µM | AID 624169;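 active means activation above a run cutoff, the mean activation of all tested compounds plus 3 SD, cut at about 14% in these data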;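 further: 0% = plate median of compound wells and 100% = 30 µM serotonin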
TMEM16A inh: inhibitors of mouse TMEM16A calcium-activated chloride channel; Q8BHY3; HEK293 TMEM16A/YFP iodide influx fluorescence, ionomycin; normalized B-score (activity score, 25-100; higher = stronger inhibition) at 10 µM; hit rate 1.2% among 310,000; AID 588511;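 active means ratio plate-corrected score three or more library SD toward inhibition, starting fluorescence score within five deviations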;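 further: score derived from kinetic fluorescence span divided by baseline fluorescence per well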
NOD2 RIPK2 PPI: inhibitors of human NOD2-RIPK2 interaction | CHO BLA complementation NOD2-RIPK2, CCF4 ratio | inhibition, % at 4.98 µM | hit rate 0.38% among 360,000 | AID 624267; in the data active means inhibition above about 21%;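 further: 0% = vehicle only and 100% = reference blocker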
Target sequence (O43353 whole entry, looked up): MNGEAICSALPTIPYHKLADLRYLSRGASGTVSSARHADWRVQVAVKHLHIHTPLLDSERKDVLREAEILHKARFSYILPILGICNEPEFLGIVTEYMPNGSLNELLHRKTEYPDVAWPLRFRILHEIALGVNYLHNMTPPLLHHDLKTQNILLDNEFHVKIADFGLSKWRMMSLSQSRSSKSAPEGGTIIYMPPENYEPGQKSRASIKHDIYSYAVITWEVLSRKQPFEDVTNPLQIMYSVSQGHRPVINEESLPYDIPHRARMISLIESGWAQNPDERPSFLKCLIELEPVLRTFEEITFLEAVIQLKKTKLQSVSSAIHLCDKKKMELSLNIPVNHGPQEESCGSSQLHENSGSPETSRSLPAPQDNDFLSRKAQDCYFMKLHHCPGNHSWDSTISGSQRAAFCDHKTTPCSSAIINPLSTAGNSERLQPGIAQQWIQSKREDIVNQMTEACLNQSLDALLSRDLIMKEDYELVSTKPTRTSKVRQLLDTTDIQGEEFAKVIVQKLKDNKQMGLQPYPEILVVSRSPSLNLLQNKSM
TMEM16A act: mouse TMEM16A channel activation, primary screen; Q8BHY3; B-score at 10 µM; hit rate 0.3% among 340,000; HEK293 TMEM16A/YFP-H148Q/I152L, iodide quench fluorescence; active compounds read low;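 active means fluorescence-ratio B-score plate-corrected deviation score at least 3 library SD below zero, with starting fluorescence score within 5 deviations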;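 further: channel opened by trigger with iodide after compound preincubation; score built on the fluorescence ratio of max minus min over baseline; more negative score means more quench and so TMEM16A activation or potentiation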
TLR9-MyD88 block: TLR9-MyD88 interaction inhibition. inhibition, % at 4.98 µM. Q9NR96+Q99836. AID 504734. hit rate 0.21% among 340,000. CHO BLA complementation TLR9-MyD88, CCF4 FRET ratio;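 active means inhibition above the mean over all tested compounds plus 3 SD, cut at about 21% in these data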;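 further: 0% = DMSO only wells and 100% = clavulanate BLA inhibitor control wells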
MOR ag counter: counter-screen for mouse HTR2A agonists: human mu opioid receptor agonists. activation, % at 9.3 µM. AID 624380. hit rate 5.3% among 2,300. shares compounds with m5-HT2A agonist. U2OS OPRM1 beta-arrestin PathHunter, luminescence; DMSO 0%, DAMGO 9.3 µM 100%;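 active means mean activation above the mean of DMSO-only wells plus 3 SD, cut at about 0.5% in these data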
m5-HT2A ag conf: confirmation of mouse HTR2A serotonin receptor agonists | activation, % at 7.6 µM | CHO-K1 PathHunter beta-arrestin recruitment, luminescence; DMSO 0%, 30 µM serotonin 100% | hit rate 19% among 2,300 | shares compounds with m5-HT2A agonist;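 active means mean activation across triplicates above the hit threshold derived in the original primary screen, cut at about 15% in these data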
An asterisk follows results filed as active; i = inactive; · = not tested or not shown.

SMILES	TLR4 MyD88 comp	m5-HT2A agonist	TMEM16A inh	NOD2 RIPK2 PPI	TMEM16A act	TLR9-MyD88 block	MOR ag counter	m5-HT2A ag conf
CCCCN(C(=O)c1cccc(S(=O)(=O)N2CCN(C)CC2)c1)c1c(N)n(CCC)c(=O)[nH]c1=O	·	16.2*	i	-0.5	i	4.0	-0.7	1.1
CCC(C)(C)n1nnnc1C(c1ccc(O)c(OC)c1)N1CCN(c2nc3ccccc3s2)CC1 (configuration not stated)	10.5	23.7*	i	1.3	i	0.1	-0.6	7.1
O=C(c1ccco1)N1CCN(Cc2ccccc2Br)CC1	·	15.7*	i	-10.3	i	-9.0	-0.7	63.8*
Cc1cc(C(C)(C)C)cc(C)c1CC1=NCCN1	9.9	24.4*	i	-8.1	i	-6.8	-0.6	24.3*
Cc1ccc(CNC(=O)C2CCCN(Cc3cnn(-c4ccccc4)c3-n3cccc3)C2)cc1 (configuration not stated)	-8.0	2.1	i	-0.6	i	-1.5	·	·
COc1cccc(-n2c(SCC(=O)N3CCCCC3)nc3c([nH]c4ccccc43)c2=O)c1	-7.3	20.8*	i	-3.1	i	-9.8	-0.6	-3.6
Cc1[nH]c(=O)[nH]c(=O)c1S(=O)(=O)N1CCCC(C(=O)N2CCC(Cc3ccccc3)CC2)C1 (configuration not stated)	-8.3	19.3*	i	-2.1	i	-0.6	-0.5	-4.5
CCOC(=O)C1=C(O)C(=O)N(Cc2ccc(C(C)(C)C)cc2)CC1	-3.9	-1.2	i	-6.9	i	-1.5	·	·
O=C(COC(=O)c1nc(Cl)ccc1Cl)NCCc1ccccc1	·	0.4	i	-7.6	i	-4.3	·	·
CSc1cccc(NC(=O)COc2ccccc2)c1	-9.1	-5.3	i	-0.7	i	-5.1	·	·
Cc1ccc(N(Cc2ccccc2)C(=O)c2ccc(C)c(S(=O)(=O)N3CCOCC3)c2)cc1	·	14.9*	·	-10.1	i	-6.0	-0.1	2.4
CCCOC(=O)c1ccc(Oc2cn[nH]c2-c2ccc(O)cc2O)cc1	·	1.7	i	-18.4	i	9.4	·	·
Cn1c(SCc2ccc(C#N)cc2Cl)nc2ccccc21	6.5	3.7	i	9.1	i	-6.0	·	·
Cc1ccccc1N1CC(C(=O)N2CCc3ccccc32)CC1=O (configuration not stated)	·	17.3*	i	-1.4	i	0.7	-0.5	-1.6
COC(=O)[C@]1(C)N[C@H](CN(C)C(=O)Nc2ccc(Cl)cc2)[C@@H]2C(=O)N(Cc3ccccc3)C(=O)[C@@H]21	·	17.5*	·	-1.7	·	0.6	-0.7	1.6
COc1ccc(CCNC(=O)CSc2nnc(CNC(=O)c3ccccc3F)o2)cc1OC	5.3	2.7	i	-4.7	i	9.8	·	·
O=C(Oc1ccc2ccc(=O)oc2c1)C1CCCCC1	-17.2	-1.1	i	-6.7	i	-5.1	·	·
O=S(=O)(NCCSc1ccccc1)c1cccs1	-2.6	15.0*	i	-0.3	i	0.7	-0.8	-5.3
COc1ccc(CCNC(=O)c2ccccc2NC(=O)c2ccco2)cc1OC	0.2	23.8*	i	1.3	i	4.7	-0.7	-3.0
O=C(NCCc1ccccc1)c1ccc2c(=O)[nH]c3c(C(=O)NCC4CCCO4)sc(=S)n3c2c1 (configuration not stated)	·	11.1	i	6.3	i	-1.5	·	·
CCCCn1c(N)c(N(CCOC)C(=O)c2cc3c(s2)CCC(C)C3)c(=O)[nH]c1=O (configuration not stated)	·	14.9*	i	8.1	i	-2.8	-0.6	-0.9
O=C(O)c1ccc2c(c1Nc1ccccc1)C(=O)c1ccccc1C2=O	·	27.1*	i	-2.9	i	5.8	-0.2	-5.9
CN(C)c1ccc(/C=N/NC(=O)c2ccccc2O)o1	-2.0	0.8	i	13.1	i	-0.2	·	·
CCCCOC(=O)Nc1ccc(N2CCOCC2)cc1	3.7	2.6	i	-3.0	i	-8.8	·	·
OC(Cn1cnnc1)c1ccccc1 (configuration not stated)	·	16.7*	i	-7.7	i	-9.0	-0.6	1.4
COc1cccc(N=Nc2c(=O)[nH]n3c(=O)c4c([nH]c23)CCC4)c1	10.0	-4.0	i	-7.2	i	-4.1	·	·
NC1=NC(=O)CC(C(=O)NCc2ccccc2)S1 (configuration not stated)	-4.5	4.2	i	3.3	i	1.4	·	·

Assay outcomes (PubChem)
